The full list was thinned out, with hits kept by preference.
14-3-3 PPI – modulators of 14-3-3 gamma protein binding, primary screen, biochemical, fluorescence polarization; 14-3-3 protein gamma (Homo sapiens), P61981; FP, 14-3-3gamma / TMR-pS259-Raf peptide binding; inhibition, % at 40 µM; 160,000 compounds, 0.19% hits; AID 422, 2006; in the data active = inhibition above about 30%;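 also: 0% = protein plus tracer without compound and 100% = blank with tracer alone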
Target sequence (P61981 whole entry, looked up): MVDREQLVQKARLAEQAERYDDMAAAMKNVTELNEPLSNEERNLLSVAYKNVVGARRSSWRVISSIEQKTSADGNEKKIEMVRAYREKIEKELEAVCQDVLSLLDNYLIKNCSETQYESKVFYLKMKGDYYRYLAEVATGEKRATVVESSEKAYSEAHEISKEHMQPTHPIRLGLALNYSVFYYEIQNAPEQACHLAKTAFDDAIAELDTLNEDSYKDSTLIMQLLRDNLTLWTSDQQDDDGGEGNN
Active calls of the source: *.

SMILES	14-3-3 PPI
CCC(=O)N1CCc2cc(S(=O)(=O)CCC(=O)N3CC(C)CC(C)C3)ccc21 (stereo unspecified)	-2
O=C(CN1C(=O)c2ccccc2S1(=O)=O)N(Cc1ccccc1)Cc1ccccc1	5
c1coc(-c2cc(C3CCNCC3)[nH]n2)c1	42*
COC(=O)C1=C(C)NC(=O)NC1c1ccc(O)c([N+](=O)[O-])c1 (stereo unspecified)	-4
CCOC(=O)C1=C(C)N=C2SC(CC)C(=O)N2C1c1ccc(OCC)cc1 (stereo unspecified)	-5
CCOC(=O)C1=C(C)NC(=S)NC1c1ccccc1OCC (stereo unspecified)	-1
CCCOc1ccc(N2C(=O)CC(N3CCSC3c3ccc(Br)cc3)C2=O)cc1 (stereo unspecified)	-22
CCc1ccc(NC(=O)c2oc(=O)c3ccccc3c2-c2ccc(C)cc2)cc1	2
Cc1cccn2cc(-c3cccc(NC(=O)c4cc5ccccc5oc4=O)c3)nc12	-5
Clc1cc2c(cc1CSc1nnnn1-c1ccccc1)OCO2	-1
CCOc1cc([N+](=O)[O-])cc(C=Nc2cccc(NC(=O)c3ccccc3)c2)c1O	-74
O=C1c2ccccc2-c2ncnc3cccc1c23	-5
Nc1nonc1-c1nc2ccccc2s1	-20
Cc1cccc2cc(CC3CC(c4ccc(Br)cc4)=NN3C(=O)CCC(=O)O)c(Cl)nc12 (stereo unspecified)	-15
O=[N+]([O-])c1cc(Cl)cc(C=Nc2ccc(Cl)c(-c3nc4ccccc4o3)c2)c1O	-21
Cc1c(Cl)c(C)c([N+](=O)[O-])c(O)c1C=Nc1cccc(C(=O)O)c1	19
C=C(C)Cn1c(SCCCC)nc2sc3c(c2c1=O)CCCC3	0
CC1(C)Cc2c(c(-c3ccccc3)nc3sc4c(N5CCCC5)ncnc4c23)CO1	3
CCN(CC)c1ccc(CNc2ccc(Br)cn2)cc1	-4
Cc1ccc2c(C)nc(/N=C(\N)NC(=O)c3ccccc3)nc2c1	-2
Cc1csc(NC(=O)CSc2nc(-c3cccs3)cc(-c3cccs3)c2C#N)n1	-26
CCC(=O)Nc1ccc(S(=O)(=O)Nc2cc(C)on2)cc1	-6
Fc1ccccc1C1C=C(c2ccc(Br)s2)Nc2nc3ccccc3n21 (stereo unspecified)	-107
CCOC(=O)C1=C(C)NC(C)=C(C(=O)OCC)C1c1ccc(-c2ccccc2)o1	40*
Cc1ccc(S(=O)(=O)Nc2cc(C(=O)NCCc3ccccc3)ccc2N2CCCCC2)cc1	0
SMILES	14-3-3 PPI
CCN(C(=O)CCN1C(=S)NC(C)(C)CC1C)c1ccc(C)c(C)c1 (stereo unspecified)	51*
C#CCn1c2ccccc2c2ccccc21	58*
CC(=O)NC(=O)c1cc2cc(Cl)ccc2oc1=Nc1cccc2ccccc12	12
COc1ccc(-n2nc(C(=O)Nc3cccc(C)n3)c3ccccc3c2=O)cc1	7
COCCN1C(=O)c2ccccc2C(C(=O)Nc2cc(C)ccn2)C1c1c[nH]c2ccccc12 (stereo unspecified)	-4
CCc1ccc(Nc2cc(C(=O)O)c3ccccc3n2)cc1	-3
COc1cccc(Oc2coc3c(CN4CCOCC4)c(O)ccc3c2=O)c1	-1
O=C(O)CCCNc1cc(N2CCCCCC2)c2noc3c2c1C(=O)c1ccccc1-3	67*
CCn1cc(C(=O)NCc2ccccn2)c(=O)c2cc(S(=O)(=O)N3CCCCC3)ccc21	119*
COc1ccc(NC(=O)CSc2nnc3scc(-c4ccccc4)n23)cc1	-5
O=C(CCCCCn1c(=O)[nH]c2ccsc2c1=O)NC1CCCC1	-6
CCOc1cc(C2NC(=O)NC(C)=C2C(=O)OC(C)C(C)(C)C)ccc1O (stereo unspecified)	-1
COc1ccc(-n2c(=O)[nH]cc(C(=O)Nc3ccc4c(c3)OCCO4)c2=O)cc1	-10
OC(CCl)Cn1c2ccccc2c2ccccc21 (stereo unspecified)	8
O=C1c2ccccc2C(=O)c2cc(O)ccc21	-17
Cc1cc(C=Nc2ccc(N3CCOCC3)cc2)c(O)c([N+](=O)[O-])c1	86*
O=C(O)c1c[nH]c2ccc(S(=O)(=O)N3CCCCC3c3cccnc3)cc2c1=O (stereo unspecified)	57*
Cc1ccc(N2N=C(c3ccccc3)CC2c2ccccc2)cc1 (stereo unspecified)	-9
O=C(NCc1ccccn1)c1ccc(Cn2c(=S)[nH]c3cc4c(cc3c2=O)OCO4)cc1	-20
Cc1ccc2cc3cc(C(=O)NC4CCCC4)oc3nc2c1	13
Cc1cccc(-c2nc3ccccc3c(=O)[nH]2)c1	-47
CCOc1ccc([N+](=O)[O-])cc1C1Nc2ccccc2-c2nnc(SC)nc2O1 (stereo unspecified)	38*
CC(C)=CCCC(C)=CCSc1nnc(-c2ccncc2)o1	5
CSc1cccc(NS(=O)(=O)c2ccc3[nH]cc(C(=O)N4CCOCC4)c(=O)c3c2)c1	3
O=C(NCc1cc2cc(Cl)ccc2[nH]1)c1cnn2c(C(F)(F)F)cc(-c3ccco3)nc12	-28
SMILES	14-3-3 PPI
CCC(=O)N1c2ccc(S(=O)(=O)Nc3ccc(F)cc3)cc2CC1C (stereo unspecified)	4
CC1=NN(C(=O)C2c3ccccc3Oc3ccccc32)C(O)(C(F)(F)F)C1 (stereo unspecified)	-1
CCOC(=O)c1c(NC(=O)c2cnn3c(C(F)(F)F)cc(-c4ccccc4)nc23)sc2c1CCC2	-2
NC(=O)c1sc2nc3c(c(-c4ccc(Cl)cc4)c2c1N)CCCCC3	-5
O=C(O)CCNCc1ccc([N+](=O)[O-])cc1	0
Cc1ccc(O)c(N=Cc2ccc(OCc3ccccc3)cc2)c1	-19
COc1ccc(CNS(=O)(=O)c2cccnc2)cc1	-2
CCOc1ccccc1-n1cnc2cc(C(=O)O)ccc21	57*
COc1ccc(C(=O)NCCSc2c(C)[nH]c3ccccc23)c(OC)c1	-7
Cc1ccc(N=Cc2cc(-c3ccccc3)oc2S)c(C)c1	90*
O=C(O)c1cc(-c2ccc(F)cc2)nc2ccccc12	2
COc1ccc(-n2c(C=Cc3c[nH]c4ccccc34)nc3ccc(I)cc3c2=O)cc1	-20
Cn1c(=O)c(Nc2ccc(Br)cc2)c2c3c(cccc31)C(=O)c1ccccc1-2	151*
COc1cc2c(cc1OC)C1C(C(=O)N3CCOCC3)c3ccccc3C(=O)N1CC2 (stereo unspecified)	-2
CCCOc1c(Br)cc(C2C3=C(CCCC3=O)N(CC)C3=C2C(=O)CCC3)cc1OCC	-10
CSc1nnc2c(n1)OC(C1CC=C(C)CC1C)Nc1ccc(Br)cc1-2 (stereo unspecified)	-156
Cc1ccc2c(c1)C(c1ccc(F)cc1)N(C(=O)c1cccc(Cl)c1)CC(=O)N2 (stereo unspecified)	-11
O=C(Nc1cc([N+](=O)[O-])ccc1C(=O)NCCc1ccccc1)c1ccccc1	11
CCN1/C(=C/c2ccc3ccccc3[n+]2CC)Sc2ccc(C)cc21	-236
CC1=C(C(=O)OC2CCCC2)C(c2cccc([N+](=O)[O-])c2)NC(=O)N1C (stereo unspecified)	-6
CCOC(=O)CSCC(=O)N1N=C(c2ccc(Br)cc2)CC1c1ccc(F)cc1 (stereo unspecified)	4
C=CCSc1nnc2c(n1)OC(c1cccc(O)c1)Nc1ccccc1-2 (stereo unspecified)	-5
Cc1ccc(N=Cc2cc(Cl)cc([N+](=O)[O-])c2O)cc1Cl	42*
O=C1c2ccc([N+](=O)[O-])c3c([N+](=O)[O-])ccc(c23)C(=O)N1c1ccc(O)cc1	43*
